Compound activity deposited in PubChem by Johns Hopkins Ion Channel Center.
KCNQ2 inh: inhibitors of rat KCNQ2 potassium channel; hit rate 1.1% among 310,000; O88943; B-score at 10 µM; CHO-K1 KCNQ2, FluxOR thallium flux, 20 min; stronger effect = lower value; AID 2156;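 active = fluorescence ratio B-score at most minus 3 library SDs, with starting brightness B-score within 2 library SDs, cut at about -5.5 in these data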
Target sequence (O88943 whole entry, looked up): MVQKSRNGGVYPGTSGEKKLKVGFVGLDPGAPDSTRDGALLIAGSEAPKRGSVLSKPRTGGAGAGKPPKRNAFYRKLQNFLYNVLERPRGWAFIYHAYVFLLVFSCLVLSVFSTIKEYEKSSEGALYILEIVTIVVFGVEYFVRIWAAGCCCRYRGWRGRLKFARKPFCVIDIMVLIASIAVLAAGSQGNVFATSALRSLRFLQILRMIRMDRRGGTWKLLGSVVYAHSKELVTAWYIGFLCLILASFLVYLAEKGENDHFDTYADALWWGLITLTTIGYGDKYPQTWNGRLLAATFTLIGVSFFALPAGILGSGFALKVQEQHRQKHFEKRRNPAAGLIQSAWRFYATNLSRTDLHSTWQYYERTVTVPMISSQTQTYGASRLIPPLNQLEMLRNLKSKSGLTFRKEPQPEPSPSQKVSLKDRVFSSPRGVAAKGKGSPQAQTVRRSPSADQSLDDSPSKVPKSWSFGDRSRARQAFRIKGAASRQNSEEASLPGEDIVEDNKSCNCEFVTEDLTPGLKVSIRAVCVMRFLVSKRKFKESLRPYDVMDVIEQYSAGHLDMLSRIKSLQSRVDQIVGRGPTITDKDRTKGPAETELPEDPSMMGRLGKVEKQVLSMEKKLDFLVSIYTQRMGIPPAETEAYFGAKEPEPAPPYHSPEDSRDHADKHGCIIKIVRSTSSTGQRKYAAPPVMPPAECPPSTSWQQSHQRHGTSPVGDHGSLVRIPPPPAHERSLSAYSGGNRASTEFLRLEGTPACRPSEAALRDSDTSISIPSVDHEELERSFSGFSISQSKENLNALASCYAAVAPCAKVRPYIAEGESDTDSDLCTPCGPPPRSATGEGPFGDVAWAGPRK
KCNQ2 enhance: potentiators of rat KCNQ2 potassium channel | O88943 | CHO-K1 KCNQ2, FluxOR thallium flux fluorescence; stronger effect = higher value | B-score at 10 µM | AID 2239 | hit rate 0.54% among 310,000;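 active = fluorescence ratio B-score at least 3 SD of library B-scores, with initial fluorescence B-score within 3 of them, cut at about 5.3 in these data; same plate scores as AID 2156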;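 also: B-score of peak minus minimum over baseline fluorescence ratio after K+ and Tl+ stimulus; positive B-score means potentiation of KCNQ2 with more thallium influx and brighter signal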
* hit, by the source's call; i = inactive; nt = not tested or not shown. An excerpt weighted towards active compounds, which were near 1.6% of everything screened.

SMILES | KCNQ2 inh | KCNQ2 enhance
CC(=O)Oc1ccc(/C=C(\NC(=O)c2ccco2)C(=O)NCc2ccco2)cc1 | i | nt
O=C(NC1CCCC1)C(c1cccnc1)N(C(=O)c1csnn1)c1ccc(F)cc1 (stereo not given) | i | 2
Oc1ccc(NCc2cccc(OCc3ccccc3)c2)cc1 | i | nt
COC(=O)C1=C(Cn2cnc3ccccc32)NC(=O)NC1c1cc(C)ccc1C (stereo not given) | i | 1.1
Oc1c(Br)cc(Br)cc1/C=N/NC(=S)N[C@H]1CC2C=CC1C2 (stereo not given in full) | i | 0.28
COc1cccc(CNC(=O)CS(=O)(=O)Cc2nc(-c3ccc(C)cc3)oc2C)c1OC | i | nt
CCS(=O)(=O)N1Cc2ccccc2CC1C(=O)N(C)CC(=O)Nc1ccc(F)c(F)c1F (stereo not given) | i | 1.1
O=C(O)CCCNC(=O)OCc1ccccc1 | i | nt
CCCN(CC(=O)Nc1ccccc1C)C(=O)c1ccc(NC2CC2)c([N+](=O)[O-])c1 | i | 0.21
Cc1ccc2c(c1)cc(CN(Cc1cccs1)C(=O)c1ccco1)c1nnnn12 | i | 1.8
Clc1ccc(Cc2nnc(-c3ccccc3Br)o2)cc1 | -5.9* | -5.9
Cc1cccc(C(=O)NCCC(=O)Nc2ccc(C#N)cc2)c1 | i | nt
CC(C)(C)c1cc(C(=O)Nc2ccc(F)cc2)n(Cc2ccc(F)cc2)n1 | -5.9* | -5.9
Cc1cc(SCC(=O)c2ccc(O)c(O)c2)n2nc(C)c(-c3ccccc3)c2n1 | i | 2
O=C(CN(Cc1ccco1)C(=O)Cn1nnc(-c2ccc(F)cc2)n1)NC1CCCC1 | i | 0.08
CCN(c1ccc(OC)cc1)S(=O)(=O)N1CCCC(C(=O)NCc2cccc(C)c2)C1 (stereo not given) | -6.4* | -6.4
COC(=O)Cc1ccc(NC(=S)NCCC(C)C)cc1 | i | nt
Cc1ccc(NC(=O)c2cc(-c3ccccc3)nn2-c2ccccc2)cc1 | -5.7* | -5.7
Cc1cc(C(=O)Nc2cccc(C)c2C)c2ccccc2n1 | -5.8* | -5.8
Cc1nc(N2CCN(c3ccccc3)CC2)nc2c1C(=O)CC(c1ccccc1)C2 (stereo not given) | -6.1* | -6.1
COc1ccc(OCCC(=O)OCC(=O)NCc2ccc(F)cc2)cc1 | i | 0.88
CC(C)(C)OC(=O)N1CC=C2C(C#N)=C(N)C(C#N)(C#N)C(c3cccs3)C2C1 (stereo not given) | -6.2* | -6.2
CC(=O)c1ccc(OCCCCCCCOc2ccc(C(C)=O)cc2)cc1 | i | 0.07
O=c1c2ccccc2nc(-c2ccccc2)n1/N=C/c1ccc([N+](=O)[O-])cc1 | -7.6* | -7.6
COc1ccc(C(=O)NCCC2=CCCCC2)cc1 | i | nt
SMILES | KCNQ2 inh | KCNQ2 enhance
COc1cc(OC)cc(C(=O)Nc2nc(CC(=O)NCc3ccccc3OC)cs2)c1 | -6.6* | -6.6
O=C(CCS(=O)(=O)c1ccccc1)NC1CCCCC1 | i | 0.47
COc1cc(-c2nnc(NC(=O)CCS(=O)(=O)c3ccccc3)o2)cc(OC)c1OC | i | nt
COc1ccc(OC)c(NC(=O)CN(Cc2ccc(F)cc2)C2CCCCC2)c1 | -7.9* | -7.9
Cc1cc([N+](=O)[O-])nn1CCCC(=O)Nc1cc(Cl)ccc1Cl | i | 1.1
COc1cccc(C(=O)NCC2(c3ccccc3)CCCC2)c1OC | -5.9* | -5.9
CC(C)/C(=N/Nc1ccccc1[N+](=O)[O-])c1ccccc1 | -6.4* | -6.4
CC(C)Cn1c([N+](=O)[O-])nc2c1c(=O)[nH]c(=O)n2C | i | nt
COC(=O)CSc1ccccc1C(=O)OC | i | nt
Cn1cnnc1SCC(=O)N/N=C/c1ccc(OCC(N)=O)cc1 | i | nt
COc1ccc(Cl)cc1NC(=O)NC(C)C | i | nt
COCCn1c(SCC(=O)Nc2ncc(C)s2)nc2sc3c(c2c1=O)CCC3 | i | 0.28
CCN(CC)CC#CCOC(c1ccccc1)c1ccccc1 | i | nt
CCN(CC)CCNC(=O)C(=O)Nc1ccc2c(c1)N(S(=O)(=O)c1cccs1)CCC2 | i | 0.01
CCOc1cc(CNCCCN2CCOCC2)cc(Br)c1OCc1ccccc1Cl | -5.9* | -5.9
COc1ccc(NC(=S)N2CCC(c3ccccc3)C2)cc1 (stereo not given) | i | 0.91
Cc1ccc(N(Cc2ccccc2)C(=O)c2ccc(Cl)c(S(=O)(=O)N3CCOCC3)c2)cc1 | i | nt
CCNc1oc(-c2cccc3ccccc23)nc1C#N | i | nt
COc1ccc2nc(N=Nc3ccc(O)c4ccccc34)sc2c1 | i | 9.3*
Cc1cccc(C(C)C)c1NC(=O)C(C)OC(=O)Cc1n[nH]c(=O)c2ccccc12 (stereo not given) | -6.7* | -6.7
CC1=C(C(=O)Nc2ccccc2)C(c2ccco2)C(C#N)=C(SCc2ccccc2)N1 (stereo not given) | -6.5* | -6.5
Cc1cc(C)n(-c2nc3ccccc3c(=O)n2OCC(=O)Nc2c(C)cccc2C)n1 | -6* | -6
Cc1ccccc1C(=O)Nc1ccc(C(=O)N/N=C/c2ccc(O)c(Br)c2)cc1 | i | nt
CCOc1ccc(S(=O)(=O)N2CCN(c3ccc(C)cc3C)CC2)cc1 | -7* | -7
O=C(OCC(=O)N1CCN(c2ccccc2)CC1)c1cc(Cl)ccc1[N+](=O)[O-] | i | 0.79
SMILES | KCNQ2 inh | KCNQ2 enhance
COc1cc(NS(=O)(=O)c2c(C)oc3c(F)c(F)c(F)c(F)c23)cc(OC)c1OC | -6.7* | -6.7
COc1cccc(CCNC(=O)CCCC(=O)c2ccccc2)c1 | i | nt
COc1ccc(CCNC(=O)c2cccnc2Cl)cc1OC | i | 0.38
Cc1cccc(N2CCN(C(=O)CCC(=O)N3CC(C)Oc4ccccc43)CC2)c1C (stereo not given) | -5.9* | -5.9
Cc1ccc(C(NC(=O)NC(C)c2ccccc2)C(Cl)(Cl)Cl)cc1F (stereo not given) | i | 17*
COCCNC(=O)[C@@]1(C)C=C[C@@H](Cc2ccccc2)N1C(=O)c1ccccc1 | i | 0.24
O=c1c(-c2cccc([N+](=O)[O-])c2)[n+]([O-])c2ccccc2n1O | i | 1.2
Cc1cc(C)cc(N2C(=O)CCN(Cc3ccccc3)C2=O)c1 | i | nt
CNCCC(Oc1ccc(C(F)(F)F)cc1)c1ccccc1 (stereo not given) | i | nt
CC1Cc2ccccc2N1C(=S)NC(=O)c1cccc(Br)c1 (stereo not given) | i | 28*
CC(Oc1cccc2ccccc12)C(=O)N/N=C/c1cccnc1 (stereo not given) | i | 1.6
CC1=CC(C)(C)N(C(=O)c2ccccc2)c2ccc(C)cc21 | i | nt
c1cc2c3c(cccc3c1)C(N1CCOCC1)=N2 | i | nt
COc1cccc(CN(C)C(=O)c2cccc(OCc3ccccc3)c2)c1 | i | nt
COc1ccc(C[C@H]2CN3C(=NC[C@@H]3Cc3ccccc3)N2CCNC(=O)c2ccc(C)c(Br)c2)cc1 | -5.8* | -5.8
Nc1nc(Nc2ccccc2)nc2ccccc12 | i | 2.8
CC(Sc1ccsc1[N+](=O)[O-])C(=O)N1CCN(c2ccccn2)CC1 (stereo not given) | i | 0.29
CCC(C)[C@H](NC(=O)[C@@H]1CSC2c3ccccc3C(=O)N21)C(=O)N1CCCCC1 (stereo not given in full) | i | nt
Cn1nc(C(=O)Nc2ccccc2N2CCCC2)c2ccccc2c1=O | -5.6* | -5.6
